Experimental data published in PubChem BioAssay (Tox21).
Several values for one entry are separate records, joined by “and”; a condition that tells them apart may be missing. Identical values can stand only once. Results filed as inconclusive are left out. Activity calls are given as the source filed them. Unless noted, the call rests on the fitted dose curve; in most records, active means well fitted curve in the direction sought with a large enough effect in the repeat runs; inconclusive means weak or mixed curves; inactive means no such curve, though single readings can be large; an effect the other way counts as inactive or inconclusive.

What was measured:
[1] = qHTS assay to identify small molecule antagonists of the glucocorticoid receptor (GR) signaling pathway - cell viability counter screen (AID 720693); further: nearly all actives have a fitted effect of over 55% in size
[2] = qHTS assay for identifying genotoxic compounds that show differential cytotoxicity against isogenic chicken DT40 cell lines with known DNA damage response pathways - wild type cell line (AID 743012); further: nearly all actives have a fitted effect of over 60% in size; further: potency means the concentration at half of the fitted maximal effect
Method in brief: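 Viability by ATP luminescence (CellTiter-Glo, 30 min RT) after 40 h compound treatment at 37 C/5% CO2, using 300 parental DNA repair-proficient DT40 cells per well.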

[3] = qHTS assay for identifying genotoxic compounds that show differential cytotoxicity against isogenic chicken DT40 cell lines with known DNA damage response pathways - Rev3 mutant cell line (AID 743014); further: nearly all actives have a fitted effect of over 55% in size; further: potency means the concentration at half of the fitted maximal effect
[4] = qHTS assay for identifying genotoxic compounds that show differential cytotoxicity against isogenic chicken DT40 cell lines with known DNA damage response pathways - Rad54/Ku70 mutant cell line (AID 743015); further: nearly all actives have a fitted effect of over 60% in size; further: potency means the concentration at half of the fitted maximal effect
[5] = qHTS assay to identify small molecule antagonists of the androgen receptor (AR) signaling pathway - cell viability counter screen (AID 743033; further: nearly all actives have a fitted effect of over 45% in size)
[6] = qHTS assay to identify small molecule antagonists of the androgen receptor (AR) signaling pathway using the MDA cell line - cell viability counter screen (AID 743041; further: nearly all actives have a fitted effect of over 45% in size)
Method in brief: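 qHTS viability read-out; MDA-kb2 AR-luc; R1881-stimulated; 16 h exposure at 37C, 0% CO2; CellTiter-Fluor, 30 min; fluorescence intensity.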

[7] = target: Androgen receptor (Homo sapiens) (UniProt P10275); assay: qHTS assay to identify small molecule antagonists of the androgen receptor (AR) signaling pathway (AID 743035; active means well fitted inhibition curve with a large enough effect in the signal ratio in the repeat runs, not every such curve was filed as active; the % refers to the signal ratio)
Chain of Androgen receptor (Homo sapiens) (P10275 whole entry, looked up): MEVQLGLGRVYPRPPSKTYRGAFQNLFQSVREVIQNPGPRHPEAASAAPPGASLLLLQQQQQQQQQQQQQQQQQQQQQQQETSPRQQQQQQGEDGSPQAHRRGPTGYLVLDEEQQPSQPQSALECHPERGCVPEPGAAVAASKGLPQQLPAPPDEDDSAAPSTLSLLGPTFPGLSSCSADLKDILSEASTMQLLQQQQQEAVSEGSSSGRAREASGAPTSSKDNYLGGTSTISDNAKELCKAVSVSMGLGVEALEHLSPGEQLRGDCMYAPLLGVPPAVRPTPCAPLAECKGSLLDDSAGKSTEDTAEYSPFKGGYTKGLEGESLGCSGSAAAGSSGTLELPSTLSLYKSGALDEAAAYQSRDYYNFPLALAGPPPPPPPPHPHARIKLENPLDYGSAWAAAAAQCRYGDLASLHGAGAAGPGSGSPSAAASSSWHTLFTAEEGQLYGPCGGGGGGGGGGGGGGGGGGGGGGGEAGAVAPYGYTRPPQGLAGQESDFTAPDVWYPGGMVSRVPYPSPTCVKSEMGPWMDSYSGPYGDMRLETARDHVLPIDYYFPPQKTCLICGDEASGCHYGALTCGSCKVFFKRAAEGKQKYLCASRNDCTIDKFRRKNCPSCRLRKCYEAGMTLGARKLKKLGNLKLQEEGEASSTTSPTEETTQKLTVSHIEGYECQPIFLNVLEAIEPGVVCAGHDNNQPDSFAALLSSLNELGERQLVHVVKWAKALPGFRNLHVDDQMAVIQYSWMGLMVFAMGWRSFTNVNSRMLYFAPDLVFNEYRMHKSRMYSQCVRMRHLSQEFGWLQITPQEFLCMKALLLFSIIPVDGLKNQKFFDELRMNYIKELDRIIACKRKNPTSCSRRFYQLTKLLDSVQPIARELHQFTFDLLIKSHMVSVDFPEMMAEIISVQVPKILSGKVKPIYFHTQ
Method in brief: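 Antagonist mode: AR-bla HEK293 cells co-treated with test compounds and agonist R1881 for 16 h at 37C, 5% CO2. Beta-lactamase activity read as FRET fluorescence after 2 h room-temperature substrate loading.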

[8] = target: Androgen receptor (Homo sapiens) (UniProt P10275); assay: qHTS assay to identify small molecule agonists of the androgen receptor (AR) signaling pathway using the MDA cell line (AID 743040; further: nearly all actives have a fitted effect of over 20% in size)
Method in brief: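 Agonist activity is measured as luciferase luminescence in human MDA-kb2 cells whose MMTV reporter responds to both AR and GR. Compounds in DMSO incubate 16 h at 37C, 0% CO2, and ONE-Glo is read after 30 min.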

[9] = target: Androgen receptor (Homo sapiens) (UniProt P10275); assay: qHTS assay to identify small molecule antagonists of the androgen receptor (AR) signaling pathway using the MDA cell line (AID 743042; further: nearly all actives have a fitted effect of over 55% in size)
Method in brief: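 MDA-kb2 cells (human breast carcinoma, stably carrying an MMTV-luciferase reporter responsive to AR and GR) were plated at 3,000 cells/well and preincubated 5 hr at 37C, then given compound plus R1881 agonist for 16 h. ONE-Glo luminescence was read.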

[10] = target: Androgen receptor (Homo sapiens) (UniProt P10275); assay: qHTS assay to identify small molecule agonists of the androgen receptor (AR) signaling pathway (AID 743036; active means well fitted activation curve with a large enough effect in the signal ratio in the repeat runs, with a control signal flat, not every such curve was filed as active; the % refers to the signal ratio)
Method in brief: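 Reporter line: GeneBLAzer AR-UAS-bla-GripTite (HEK293). Steps: plate cells, 4 h rest, add compounds, 16 h at 37C, add LiveBLAzer B/G substrate, 2 h at RT, read fluorescence.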
On the % scale 0 is the no-effect control and ±100 the full control effect.

CCN[C@H]1C[C@H](C)S(=O)(=O)c2sc(S(N)(=O)=O)cc21
inactive: outcome [1] | Potency [2] | Potency [3] | Potency [4] | outcome [5] | Potency [6]

CC(C)C(=O)OC(=O)C(C)C
inactive: outcome [1] | Potency [2] | Potency [3] | Potency [4] | outcome [5] | Potency [6]

CC[N+](CC)(CC)CCOc1cccc(OCC[N+](CC)(CC)CC)c1OCC[N+](CC)(CC)CC
inactive: outcome [1] | Potency [2] | Potency [3] | Potency [4] | outcome [5] | Potency [7] | Potency [8] | Potency [6] | outcome [9]

CCCCN(CCC(=O)OCC)C(C)=O
inactive: outcome [1] | Potency [2] | Potency [3] | Potency [4] | outcome [5] | Potency [6]

CC(C)C1CCC(O)CC1 (stereo not drawn)
inactive: outcome [1] | Potency [2] | Potency [3] | Potency [4] | outcome [5] | Potency [7] | outcome [10] | Potency [8] | Potency [6] | outcome [9]

NC(CCC(=O)O)C(=O)O (stereo not drawn)
inactive: outcome [1] | Potency [2] | Potency [3] | Potency [4] | outcome [5] | Potency [6]

CC12CCC(C(=O)C1=O)C2(C)C (stereo not drawn)
inactive: outcome [1] | Potency [2] | Potency [3] | Potency [4] | outcome [5] | Potency [6]

NC(=O)N1c2ccccc2CC(=O)c2ccccc21
inactive: outcome [1] | outcome [5] | Potency [6]
active: Potency [2] 5.96 µM | Potency [3] 5.96 µM | Potency [4] 5.96 µM

CC(CO)(CO)[N+](=O)[O-]
inactive: outcome [1] | Potency [2] | Potency [3] | Potency [4] | outcome [5] | Potency [6]

Nc1ccn([C@@H]2O[C@H](CO)[C@@H](O)C2O)c(=O)n1 (stereo partly drawn)
active: Potency [2] 298 nM and 193 nM | Potency [3] 266 nM and 172 nM | Potency [4] 376 nM and 172 nM
inactive: outcome [1] | outcome [5] | Potency [6]

C=CCCCCCCCCC(=O)OCC
inactive: outcome [1] | Potency [2] | Potency [3] | Potency [4] | outcome [5] | Potency [6]

N[C@@H](CCC(=O)O)C(=O)O
inactive: outcome [1] | Potency [2] | Potency [3] | Potency [4] | outcome [5] | Potency [6]

CC(=O)NC(=O)c1ccccc1O
inactive: outcome [1] | Potency [2] | Potency [3] | Potency [4] | outcome [5] | Potency [6]

O=C(O)CNC(=O)c1ccc(CO)o1
inactive: outcome [1] | Potency [2] | Potency [3] | Potency [4] | outcome [5] | Potency [6]

CC(C)COC(=O)c1ccc(N)cc1
inactive: outcome [1] | Potency [2] | Potency [3] | Potency [4] | outcome [5] | Potency [6]

C=CN1CCCCCC1=O
inactive: outcome [1] | Potency [2] | Potency [3] | Potency [4] | outcome [5]

CCCc1nn(C)c2c(=O)[nH]c(-c3cc(S(=O)(=O)N4CCN(C)CC4)ccc3OCC)nc12
inactive: outcome [1] | Potency [2] | Potency [3] | Potency [4] | outcome [5] | Potency [6]

COc1c(N2CCNC(C)C2)c(F)cc2c(=O)c(C(=O)O)cn(C3CC3)c12 (stereo not drawn)
inactive: outcome [1] | Potency [2] | Potency [3] | Potency [4] | outcome [5] | Potency [6]

CC(=O)N[C@H]1[C@H]([C@H](O)[C@H](O)CO)OC(C(=O)O)=C[C@@H]1N=C(N)N
inactive: outcome [1] | Potency [2] | Potency [3] | Potency [4] | outcome [5] | Potency [7] | outcome [10] | Potency [8] | Potency [6] | outcome [9]

CC1CCC(CO)CC1 (stereo not drawn)
inactive: outcome [1] | Potency [2] | Potency [3] | Potency [4] | outcome [5] | Potency [7] | Potency [8] | Potency [6] | outcome [9]

CN(C)C(=O)Oc1ccc[n+](C)c1
inactive: outcome [1] | Potency [2] | Potency [3] | Potency [4] | outcome [5] | Potency [6]

[O-][n+]1cccc(CO)c1
inactive: outcome [1] | Potency [2] | Potency [3] | Potency [4] | outcome [5] | Potency [6]

Clc1cc(Cl)c(Cl)nc1Cl
inactive: outcome [1] | Potency [2] | Potency [3] | Potency [4] | outcome [5] | Potency [6]

C1CCC2(CCCCO2)OC1
inactive: outcome [1] | Potency [2] | Potency [3] | Potency [4] | outcome [5] | Potency [6]

COc1ccccc1OCC1CNC(=O)O1 (stereo not drawn)
inactive: outcome [1] | Potency [2] | Potency [3] | Potency [4] | outcome [5]

CC1=CC(=O)[C@H]2C[C@@H]1C2(C)C
inactive: outcome [1] | Potency [2] | Potency [3] | Potency [4] | outcome [5] | Potency [6]

CC1(C)[C@@H]2CC[C@@]1(C)[C@H](O)C2
inactive: outcome [1] | Potency [2] | Potency [3] | Potency [4] | outcome [5] | Potency [6]

CC[N+](C)(CC)CCOC(=O)C1c2ccccc2Oc2ccccc21
inactive: outcome [1] | Potency [2] | Potency [3] | Potency [4] | outcome [5] | Potency [6]

Nc1c2c(nc3c1CCC3)CCCC2
inactive: outcome [1] | Potency [2] | Potency [3] | Potency [4] | outcome [5] | Potency [8] | Potency [6] | outcome [9]

CC(COc1ccccc1)NN (stereo not drawn)
inactive: outcome [1] | Potency [2] | Potency [3] | Potency [4] | outcome [5] | Potency [6]

CCCOC(=O)CC
inactive: outcome [1] | Potency [2] | Potency [3] | Potency [4] | outcome [5] | Potency [7] | outcome [10] | Potency [8] | Potency [6] | outcome [9]

Nc1ccn([C@@H]2O[C@H](CO)[C@@H](O)C2(F)F)c(=O)n1
inactive: outcome [1] | outcome [5] | Potency [6]
active: Potency [2] 0.015 µM | Potency [3] 0.0188 µM | Potency [4] 0.0188 µM

OCCc1ccccn1
inactive: outcome [1] | Potency [2] | Potency [3] | Potency [4] | outcome [5] | Potency [6]

CO[C@@]1(NC(=O)CSC[C@@H](N)C(=O)O)C(=O)N2C(C(=O)O)=C(CSc3nnnn3C)CS[C@@H]21
inactive: outcome [1] | Potency [2] | Potency [3] | Potency [4] | outcome [5] | outcome [10] | Potency [8] | Potency [6] | outcome [9]

Nc1ccccn1
inactive: outcome [1] | Potency [2] | Potency [3] | Potency [4]

Cc1c(N)c(=O)n(-c2ccccc2)n1C
inactive: outcome [1] | Potency [2] | Potency [3] | Potency [4] | Potency [6]

CCO[Si](OCC)(OCC)c1ccccc1
inactive: outcome [1] | Potency [2] | Potency [3] | Potency [4] | outcome [5] | Potency [6]

CCOc1ccccc1OCC
inactive: outcome [1] | Potency [2] | Potency [3] | Potency [4] | outcome [5] | Potency [6]

O=C(O)CCSCCC(=O)O
inactive: outcome [1] | Potency [2] | Potency [3] | outcome [5] | outcome [10] | Potency [8] | Potency [6] | outcome [9]

C[C@@H]1CCC[C@H](C)N1
inactive: outcome [1] | Potency [2] | Potency [3] | Potency [4] | Potency [6]

CC(C)[C@H]1CC[C@@H](C)CC1=O
inactive: outcome [1] | Potency [2] | Potency [3] | Potency [4] | Potency [6]

CC(C)(CCC(=O)O)C(=O)O
inactive: outcome [1] | Potency [2] | Potency [3] | Potency [4] | outcome [5] | Potency [6]

CO/N=C(\C(=O)N[C@@H]1C(=O)N2C(C(=O)O)=C(CSc3nc(=O)c(O)nn3C)CS[C@H]12)c1csc(N)n1
inactive: outcome [1] | Potency [2] | Potency [3] | Potency [4] | outcome [5] | Potency [6]

CCCCc1nc(Cl)c(CO)n1Cc1ccc(-c2ccccc2-c2nn[nH]n2)cc1
inactive: outcome [1] | Potency [2] | Potency [3] | Potency [4] | Potency [6]

CCC(C)(CCCC(C)C)OC(C)=O (stereo not drawn)
inactive: outcome [1] | Potency [2] | Potency [3] | Potency [4] | Potency [6]

CCCCOCCOC(=O)COc1cc(Cl)c(Cl)cc1Cl
inactive: outcome [1] | Potency [2] | Potency [3] | Potency [4] | Potency [7] | outcome [10] | Potency [8] | Potency [6] | outcome [9]

CCCn1cc[n+](C)c1C
inactive: outcome [1] | Potency [2] | Potency [3] | Potency [4] | outcome [5] | Potency [6]

CC(C)c1ccc2ncccc2c1
inactive: outcome [1] | Potency [2] | Potency [3] | Potency [4] | Potency [6]

CCCCCCCCCCCCSC
inactive: outcome [1] | Potency [2] | Potency [4] | outcome [5] | Potency [6]
active: Potency [3] 61.1 µM

Cc1cc(C)c(N=Nc2c(O)c(S(=O)(=O)O)cc3cc(S(=O)(=O)O)ccc23)cc1C
inactive: viability change, negative = cytotoxic [1] -0.62% [at 7.04 µM] | activity change, negative = cytotoxicity [2] -7.67% [at 8.52 µM] | activity, negative = cytotoxicity [3] 0.342% [at 8.53 µM] | activity change, negative = cytotoxicity [4] 1.01% [at 8.55 µM] | activity change, negative = cytotoxicity [5] -2% [at 7.04 µM] | viability change, negative = cytotoxic [6] -1.15% [at 8.47 µM]

Clc1cc(Cl)cc(Cl)c1
inactive: outcome [1] | Potency [2] | Potency [3] | Potency [4] | Potency [6]

C=COC(=O)C(C)(CC)CCC(C)C (stereo not drawn)
inactive: outcome [1] | Potency [2] | Potency [3] | Potency [4] | Potency [6]

CC1OC1C1CCC2(C)OC2C1 (stereo not drawn)
inactive: outcome [1] | Potency [2] | Potency [3] | Potency [4] | Potency [6]

CCC(C(=O)NC(=O)NC(C)=O)c1ccccc1 (stereo not drawn)
inactive: outcome [1] | Potency [2] | Potency [3] | Potency [4] | Potency [6]
